DT40 TDP1 no CPT: qHTS for Inhibitors of human tyrosyl-DNA phosphodiesterase 1 (TDP1): qHTS in cells in absence of CPT. hit rate 15% among 420,000. DT40 Tdp1-/- hTDP1 cells, no CPT, ATP luminescence, 48 h. Potency, µM (top dose mostly 46.2 µM), inactives show at the top dose activity change, negative = growth inhibition, actives largely listed as inhibitors; further: nearly all actives have a fitted effect of over 55% in size
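Growth of hTDP1-complemented DT40 Tdp1-knockout cells is measured by ATP luminescence after at least 48 hr compound exposure at 37 °C, with DMSO substituting for the 20 nM CPT used in the parallel screen.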
TDP1 cell CPT: DT40-hTDP1 cell growth loss with CPT; chicken DT40 Tdp1-/-;hTDP1 cells + 20 nM CPT, ATP luminescence, 48 h; Potency, µM (doses to about 46.2 µM), without a hit: top-dose activity change, negative = growth inhibition, actives largely listed as inhibitors; hit rate 12% among 420,000; further: nearly all actives have a fitted effect of over 55% in size
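Chicken DT40 Tdp1-/- cells stably complemented with human TDP1 were seeded at 400 cells/well in medium containing 20 nM camptothecin, exposed to pin-transferred compounds, and grown at 37 °C for at least 48 hr. Viability was read as ATP luminescence.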
ELG1 repair inh: blocks ELG1-dependent DNA repair in HEK293T cells. HEK293T ELG1-luciferase reporter, luminescence, 16 h; DNA damage induced by 5-fluorouridine. Potency, µM (titrated, usually from 46.1 µM), without a hit: at the highest dose activity change, negative = inhibition, most hits filed as inhibitors. hit rate 2.3% among 330,000; further: nearly all actives have a fitted effect of over 55% in size
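HEK293T cells expressing luciferase-tagged ELG1 (2,000/well) received 5-Fluorouridine plus compound or DMSO for 16 hr at 37 °C. Luciferase was read by ONE-Glo luminescence after 30 min at room temperature.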
VP16 counter: Gal4-VP16 reporter inhibition counter-screen | Drosophila S2 Gal4-VP16 UAS-luciferase, luminescence, 20 h | hit rate 3.5% among 310,000 | Potency, µM (titrated, usually from 53.6 µM), for inactives: top-dose activity, negative = inhibition, most hits filed as inhibitors;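 further: Gal4-VP16 expression switched on by copper sulfate through the metallothionein promoter; nearly all actives have a fitted effect of over 50% in size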
12-LOX inh: ALOX12 (human) lipoxygenase inhibition; AID 1671190; purified 12hLO, xylenol orange hydroperoxide absorbance; Potency, µM (titrated, usually from 108 µM), inactives show top-dose activity change, negative = inhibition, most hits filed as inhibitors; hit rate 1.1% among 580,000
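Purified human 12hLO (150 nM final) in 25 mM Hepes, 0.01% Triton X-100, pH 7.0 was preincubated 15 min at room temperature with compound. Then 40 uM arachidonic acid was added, 30 min. Hydroperoxide was read by Fe-XO absorbance ratio 573/405 nm.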
RORg inh: blocks mouse ROR gamma transcriptional activity. P51450. Drosophila S2 Gal4-RORgamma UAS-luciferase reporter, 20 h. Potency, µM (highest dose often 53.6 µM), for inactives: top-dose activity change, negative = inhibition, most hits filed as inhibitors. hit rate 5.4% among 310,000; further: nearly all actives have a fitted effect of over 60% in size
Target sequence (P51450 whole entry, looked up, the tested form may be a part): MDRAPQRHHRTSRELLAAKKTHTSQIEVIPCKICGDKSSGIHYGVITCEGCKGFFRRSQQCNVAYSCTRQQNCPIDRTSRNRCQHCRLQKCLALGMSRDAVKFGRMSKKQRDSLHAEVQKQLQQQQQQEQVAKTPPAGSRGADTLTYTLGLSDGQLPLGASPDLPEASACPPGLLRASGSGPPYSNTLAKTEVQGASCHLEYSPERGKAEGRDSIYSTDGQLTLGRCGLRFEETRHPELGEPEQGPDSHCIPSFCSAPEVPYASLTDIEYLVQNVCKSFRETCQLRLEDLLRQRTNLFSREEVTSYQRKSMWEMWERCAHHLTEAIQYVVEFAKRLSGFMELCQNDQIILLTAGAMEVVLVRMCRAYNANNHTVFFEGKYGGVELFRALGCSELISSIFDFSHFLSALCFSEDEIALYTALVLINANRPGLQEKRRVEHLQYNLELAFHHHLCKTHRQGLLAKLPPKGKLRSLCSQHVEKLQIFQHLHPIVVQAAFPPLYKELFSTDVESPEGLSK
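Read-out: Photinus luciferase luminescence; inhibitors lower reporter signal. Insect Schneider cells with Gal4-ROR gamma fusion under metallothionein promoter, UAS reporter; 700 uM final copper sulfate induction, 20 hr, ambient temperature.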
* hit, by the source's call; ? = inconclusive; nt = not tested or not shown; [ ] = remark or other dose. Rows were chosen to be rich in hits. Some 15% of all compounds tested hit in one or more screens of this group. The call rests on the fitted dose curve; in most records, active means well fitted curve in the direction sought with a large enough effect; inconclusive means small, poorly fitted or top-dose-only effect, or another doubt; inactive means no such curve, though single readings can be large; an effect the other way counts as inactive or inconclusive. On the % scale 0 is the no-effect control and ±100 the full control effect; potency means the concentration at half of the fitted maximal effect.

SMILES | DT40 TDP1 no CPT | TDP1 cell CPT | ELG1 repair inh | VP16 counter | 12-LOX inh | RORg inh
COc1ccc(-c2cn3nc(N4CCCC(C(=O)Nc5cc(C)ccc5C)C4)sc3n2)cc1 (configuration not stated) | 16µM* | 23µM* | nt | nt | -16% | nt
Cn1c(=O)c2cc(NC(=O)Cc3cccnc3)ccc2n1-c1ccc2ccccc2c1 | 15µM* | 15µM* | nt | nt | 18% | nt
CCOc1ccc(CC(=O)N2CCN(c3cc(-c4cccs4)[nH]n3)CC2)cc1OCC | nt | nt | nt | nt | 33% | nt
CCOc1ccc(Nc2nc3ccccc3nc2NS(=O)(=O)c2ccc(NC(C)=O)cc2)cc1 | nt | nt | nt | nt | -6% | nt
CCc1ccc2c(c1)c(=O)c(S(=O)(=O)c1ccc(F)cc1)cn2CC(=O)Nc1ccc(C)cc1C | 6.5µM* | ? | nt | nt | -23% | nt
O=C(c1ccco1)N1CCC(c2nc(C3CCOCC3)no2)CC1 | nt | nt | nt | nt | 13% | nt
Cc1ccc(S(=O)(=O)NCCC(=O)NCCc2ccc(S(N)(=O)=O)cc2)cc1C | -23% | 3.3µM* | 4% | nt | 1% | nt
N#Cc1ccc(CN2CCC3(CC2)CCN(S(=O)(=O)c2ccccc2)CC3)cc1 | 16µM* | ? | nt | -25% | 3%[57.4 µM] | -12%
CCOC(=O)c1[nH]c2ccc(Br)cc2c1NC(=O)CCN1CCC(C)CC1 | 18µM* | ? | 4% | 7% | 0% | 3%
CN(C)S(=O)(=O)c1cccc(NC(=S)N/N=C/c2ccc(O)c(O)c2O)c1 | 16µM* | ? | 16µM* | -20% | ? | ?
Cc1ccc(C)c(CN2C(=O)CSc3ccc(C(=O)NCc4ccccc4)cc32)c1 | 16µM* | 10µM* | nt | nt | -22% | nt
Cc1cc(=O)n(C(C)C(=O)N2CCCc3ccccc32)c2c1c(C)nn2-c1ccccc1 (configuration not stated) | ? | 16µM* | nt | nt | -25% | nt
O=C(c1cccc(Br)c1)N1CCN(c2cnn(-c3ccccc3)c(=O)c2Cl)CC1 | 16µM* | ? | -13% | -13% | -6% | 12%
c1ccc(-c2ccnc(NCC3OCCc4ccccc43)n2)nc1 (configuration not stated) | nt | nt | nt | nt | 107% | nt
C[C@H]1CN([C@@H](C)CO)C(=O)c2cc(NC(=O)C3CCCCC3)ccc2O[C@H]1CN(C)S(=O)(=O)c1ccccc1 | ? | 21µM* | ? | nt | ? | nt
Cc1ccc2oc(C(=O)Nc3ccc(S(=O)(=O)N4CCCC(C)C4)cc3)cc(=O)c2c1 (configuration not stated) | 8.2µM* | 16µM* | nt | nt | -16% | nt
CCOC(=O)c1nc(N)c(C(=O)OCC)[nH]1 | 29µM* | ? | -9% | 16% | 0% | 5%
Cc1cc(C)nc(Nc2nc(C(N)c3ccccc3)cs2)n1 (configuration not stated) | ? | ? | nt | nt | 12% | nt
CCCOc1ccc2ccccc2c1CN(C)C(=O)Cc1n[nH]c(=O)c2ccccc12 | nt | nt | nt | nt | 3% | nt
c1ccc(CNCC2CCNCC2)cc1 | nt | nt | nt | nt | 1% | nt
S=c1[nH]nc(-c2cccs2)n1Cc1ccccc1 | -22% | 10% | 4% | ? | ? | 2.8µM*
COc1ccc(OC)c(-c2noc(CSc3nnc(C)n3-c3cccc(C)c3)n2)c1 | nt | nt | nt | nt | 1% | nt
Brc1ccc(CN2CCN(Cc3c[nH]c4ccccc34)CC2)cc1 | 9.2µM* | 2.3µM* | -20% | -15% | ? | 0%
O=C(NCCc1ccccc1)C1Cc2c(-c3ccccc3Oc3ccccc3)ccnc2O1 (configuration not stated) | ? | 16µM* | nt | nt | 3% | nt
N=c1c(S(=O)(=O)c2ccccc2)cc2c(=O)n3ccccc3nc2n1Cc1ccco1 | 21µM* | ? | ? | ? | -22% | ?
SMILES | DT40 TDP1 no CPT | TDP1 cell CPT | ELG1 repair inh | VP16 counter | 12-LOX inh | RORg inh
C=C(C(=O)c1ccccc1)C(c1ccccc1)C(C)C(=O)c1ccccc1 (configuration not stated) | ? | ? | ? | 16µM* | 11% | 2.8µM*
O=C(Nc1ccccc1Cl)C1CCN(Cc2cnn(-c3ccccc3)c2-n2cccc2)CC1 | 23µM* | 16µM* | ? | ? | -6% | 19%
Cc1ccc2nc(NC(=O)Cn3c(=O)oc4ccccc43)sc2c1 | nt | nt | nt | nt | -22% | nt
Cc1c(C(=O)N2CCc3ccccc3C2)oc2ccc(F)cc12 | nt | nt | nt | nt | -3% | nt
COc1cc(OC)c2c(-c3cccc(-c4sccc4C(C)=O)c3)cc(=O)oc2c1 | 4.1µM* | 3.7µM* | ? | ? | 1% | -15%
CCOc1ccc(-c2nc(S(=O)(=O)c3ccccc3)c(NCc3cccnc3)o2)cc1 | ? | ? | 15µM* | -14% | ? | 4%
C/C(=N\NC(=O)c1ccccc1)c1ccc2c(c1)OCO2 | -8% | -6% | ? | ? | 0% | 20%
C[C@H](C(=O)NCCN1CCOCC1)C1CC[C@@]2(C)Cc3sc(NC(=O)CC(C)(C)C)nc3[C@@H](C)[C@@H]2[C@H]1O (some centres not stated) | nt | nt | nt | nt | 28% | nt
N/C(Cn1cncn1)=N\NC(=O)C(=O)Nc1ccc(Cl)cc1Cl | -1% | 5% | ? | ? | -1% | 10µM*
CC(=O)Nc1ccc(C2C(=O)c3ccccc3C2=O)cc1 | ? | -26% | ? | -2% | ? | 1%
CCC(=O)Nc1ccccc1C(=O)OCC(=O)c1cccc2ccccc12 | -24% | ? | 0% | 4% | 0% | 14%
COc1ccc(NC(=O)CSCC(=O)N(C)Cc2cccc(OC)c2OC)cc1 | ? | ? | -10% | nt | -1% | nt
CCC(C)Nc1nnnc2c1sc1nc3c(cc12)COC(C)(C)C3 (configuration not stated) | ? | ? | 23µM* | 0% | -10% | 3%
O=C(C1CCCN(S(=O)(=O)c2cccs2)C1)N1CCN(c2cccc(Cl)c2)CC1 (configuration not stated) | 15µM* | 21µM* | nt | nt | ? | nt
CCN(CC)c1nc(N)c2c(N)nc(OC)cc2c1C#N | 23µM* | 15µM* | nt | nt | -9% | nt
CCOC(=O)Cn1nnnc1C(CC)N(Cc1cc2ccc(C)cc2[nH]c1=O)C1CCCC1 (configuration not stated) | ? | 1% | ? | 7% | 1% | -1%
O=C(NCc1ccc(Cl)cc1)C1CCCN(c2ncnc3onc(-c4ccc(F)cc4)c23)C1 (configuration not stated) | 23µM* | 21µM* | nt | nt | -10% | nt
CCOC(=O)c1c(N)sc2c1CCC(C)C2 (configuration not stated) | -4% | -26% | -3% | -22% | ? | -24%
COc1ccc(-c2nc(NC(=O)c3ccc(C)cc3)n[nH]2)cc1OC | nt | nt | nt | nt | 9% | nt
CCOc1ccccc1NC(=O)c1nn(C)c2c1CSc1ccccc1-2 | 18µM* | ? | nt | nt | 12% | nt
Cc1cc(C(=O)Nc2c(C)nc3ccccn3c2=O)ccc1[N+](=O)[O-] | -18% | -29% | nt | nt | -20% | nt
COCCN(Cc1cc2cccc(C)c2[nH]c1=O)C(=O)c1ccc(OC)c(OC)c1 | nt | nt | nt | nt | 15% | nt
COc1ccc(CC(=O)N2CCN(C(=O)Cc3ccc(OC)c(OC)c3)CC2)cc1OC | -13% | 1% | nt | nt | -4% | nt
